Laboratory results published in the supplement of paper PMC10127200.
Counter-ions that a name gives are not always drawn.

tested on: FB; experiment: Euclidean distance of Cell Painting phenotypic profile (signed KS, 77 features) to DMSO centroid (dimensionless distance); 5 or 10 uM (library dependent); higher = stronger phenotypic change vs DMSO (phenoactivity); conditions: 48 h
Outline: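 Phenoactivity is defined as the Euclidean distance from a compound profile to the median vehicle profile. Each profile comprised 77 Harmony features, scored as signed Kolmogorov-Smirnov statistics versus same-plate vehicle wells, then plate-position corrected, correlation-weighted and replicate-averaged at the top dose. Five cancer lines and one healthy fibroblast line were exposed to library compounds for 48 h at 10 or 5 uM (0.1% DMSO final).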

**Q.** With COc1cc([C@@H]2c3cc4c(cc3[C@@H](O[C@@H]3O[C@@H]5CO[C@@H](C)O[C@H]5[C@H](O)[C@H]3O)[C@H]3COC(=O)[C@H]23)OCO4)cc(OC)c1O [Etoposide] as the molecule, how does the Euclidean distance read?
**A.** 3.88

**Q.** Which Euclidean distance does the source give for O=C(c1ccc(F)c(F)c1Nc1ccc(I)cc1F)N1CC(O)([C@@H]2CCCCN2)C1 [Cobimetinib (GDC-0973. RG7420)] here?
**A.** 4.08

**Q.** Which Euclidean distance does the source give for Cc1c(F)cccc1NC(=O)Nc1ccc(Cl)c(S(=O)(=O)[C@H]2CCCNC2)c1O here?
**A.** 1.15

**Q.** How did the Euclidean distance turn out when Nc1nc2[nH]cc(CCc3ccc(C(=O)N[C@@H](CCC(=O)O)C(=O)O)cc3)c2c(=O)[nH]1 [Pemetrexed] was run?
**A.** 0.521

**Q.** How did the Euclidean distance turn out when COc1ccccc1N1CCN(CCN2C(=O)CC3(CCCC3)CC2=O)CC1 was run?
**A.** 1.24

**Q.** CC[C@H]1OC(=O)[C@@](C)(F)C(=O)[C@H](C)[C@@H](O[C@@H]2O[C@H](C)C[C@H](N(C)C)[C@H]2O)[C@](C)(OC)C[C@@H](C)C(=O)[C@H](C)[C@H]2N(CCCCn3cc(-c4cccc(N)c4)nn3)C(=O)O[C@]12C [Solithromycin] was tested. Which Euclidean distance did it give?
**A.** 1.86

**Q.** With C[C@]12CC[C@@H]3c4ccc(O)cc4CC[C@H]3[C@@H]1CCC2=O [Estrone] as the molecule, how does the Euclidean distance read?
**A.** 1.21

**Q.** How did the Euclidean distance turn out when Oc1c2ccccc2c2c3c(cccc13)N=N2 was run?
**A.** 0.94

**Q.** Which Euclidean distance does the source give for C=C1/C(=C\C=C2/CCC[C@]3(C)[C@@H]([C@H](C)CCCC(C)(C)O)CC[C@@H]23)C[C@@H](O)C[C@@H]1O [Calcitriol] here?
**A.** 2.23

**Q.** For Cc1c(-c2cnccn2)ssc1=S [Oltipraz], which Euclidean distance is on record?
**A.** 0.877

**Q.** Which Euclidean distance does the source give for Cc1c(Nc2ncccc2C(=O)O)cccc1C(F)(F)F [Flunixin Meglumin] here?
**A.** 0.516

**Q.** CO/N=C(\C(=O)N[C@@H]1C(=O)N2C(C(=O)O)=C(COC(C)=O)CS[C@H]12)c1csc(N)n1 [Cefotaxime sodium] was tested. Which Euclidean distance did it give?
**A.** 0.644

**Q.** How did the Euclidean distance turn out when c1coc(CNc2ncnc3[nH]cnc23)c1 [Kinetin] was run?
**A.** 1.33

**Q.** CC[C@]1(O)C[C@H]2CN(CCc3c([nH]c4ccccc34)[C@@](C(=O)OC)(c3cc4c(cc3OC)N(C=O)[C@H]3[C@@](O)(C(=O)OC)[C@H](OC(C)=O)[C@]5(CC)C=CCN6CC[C@]43[C@@H]65)C2)C1 [Vincristine] was tested. Which Euclidean distance did it give?
**A.** 3.47

**Q.** For Nc1ncnc2c1ncn2[C@@H]1O[C@H](CO)[C@@H](O)[C@@H]1O [Vidarabine monohydrate], which Euclidean distance is on record?
**A.** 0.665

**Q.** Which Euclidean distance does the source give for COCCCN1CCC(NC(=O)c2cc(Cl)c(N)c3c2OCC3)CC1 [Prucalopride Succinat] here?
**A.** 0.581

**Q.** With OC(CCCN1CCCCC1)(c1ccccc1)c1ccccc1 [Diphenidol HCl] as the molecule, how does the Euclidean distance read?
**A.** 0.867

**Q.** CN(C)CC/C=C1/c2ccccc2COc2ccc(CC(=O)O)cc21 [Olopatadine HCl] was tested. Which Euclidean distance did it give?
**A.** 1.38

**Q.** With NC(=O)c1cnccn1 [Pyrazinamide] as the molecule, how does the Euclidean distance read?
**A.** 1.14

**Q.** For CC(C)NCC(O)c1ccc(O)c(O)c1 (centres undefined) [Isoproterenol sulfate dihydrate], which Euclidean distance is on record?
**A.** 1.23

**Q.** How did the Euclidean distance turn out when Cc1cc(F)c(Nc2ncnc3cc(OCc4ccccc4)ccc23)cc1O was run?
**A.** 1.8

**Q.** How did the Euclidean distance turn out when CCCCCCCCCC(=O)CC(O)S(=O)(=O)O (centres undefined) [Sodium Houttuyfonate] was run?
**A.** 0.985

**Q.** How did the Euclidean distance turn out when Oc1c(Br)cc(Br)c2cccnc12 [Broxyquinoline] was run?
**A.** 1.03

**Q.** Which Euclidean distance does the source give for Nc1ccn([C@H]2CC[C@@H](CO)O2)c(=O)n1 [Zalcitabine] here?
**A.** 0.942

**Q.** For Cc1cccc(-c2[nH]c(C(C)(C)C)nc2-c2ccc3nccnc3c2)n1, which Euclidean distance is on record?
**A.** 0.884

**Q.** O=C(CCCCCN1C(=O)c2cccc3cccc(c23)C1=O)NO [Scriptaid] was tested. Which Euclidean distance did it give?
**A.** 3.75

**Q.** For C[C@]12CCC3=C4CCC(=O)C=C4CC[C@H]3[C@@H]1CC[C@@]2(O)CC#N [Dienogest], which Euclidean distance is on record?
**A.** 1.08

**Q.** How did the Euclidean distance turn out when O=C(O)[C@@H](S)[C@@H](S)C(=O)O [Succimer] was run?
**A.** 1.35

**Q.** For Cc1c(-c2ccc(O)cc2)n(Cc2ccc(OCCN3CCCCCC3)cc2)c2ccc(O)cc12 [Bazedoxifene HCl], which Euclidean distance is on record?
**A.** 4.82

**Q.** How did the Euclidean distance turn out when Nc1ccn([C@@H]2O[C@H](CO)[C@@H](O)[C@@H]2O)c(=O)n1 [Cytarabine] was run?
**A.** 3.39

**Q.** For COc1cnc(NS(=O)(=O)c2ccc(N)cc2)nc1 [Sulfameter], which Euclidean distance is on record?
**A.** 1.28

**Q.** How did the Euclidean distance turn out when CC(C)c1ccc2oc3nc(N)c(C(=O)O)cc3c(=O)c2c1 [Amlexanox] was run?
**A.** 0.891

**Q.** For CCCN1C[C@H](C)[C@@H](O)[C@](C)(O)[C@@H](CC)OC(=O)[C@H](C)[C@@H](O[C@H]2C[C@@](C)(OC)[C@@H](O)[C@H](C)O2)[C@H](C)[C@@H](O[C@@H]2O[C@H](C)C[C@H](N(C)C)[C@H]2O)[C@](C)(O)C[C@H]1C [Gamithromycin], which Euclidean distance is on record?
**A.** 1.12

**Q.** For Nc1ccc2ncnc(NCCc3ccc(Oc4ccccc4)cc3)c2c1, which Euclidean distance is on record?
**A.** 1.68

**Q.** Which Euclidean distance does the source give for O=S1(=O)CCN(CN2CCS(=O)(=O)NC2)CN1 [Taurolidine] here?
**A.** 1.04

**Q.** CC(C)Nc1cccnc1N1CCN(C(=O)c2cc3cc(NS(C)(=O)=O)ccc3[nH]2)CC1 [Delavirdine (mesylate)] was tested. Which Euclidean distance did it give?
**A.** 1.56

**Q.** How did the Euclidean distance turn out when CC(COc1ccccc1Cc1ccccc1)N1CCCCC1 (centres undefined) [Benproperine phosphate] was run?
**A.** 1.18

**Q.** Which Euclidean distance does the source give for CCC/C=C1\OC(=O)C2=C1CCC=C2 [Ligustilide] here?
**A.** 1.01

**Q.** Which Euclidean distance does the source give for Cc1cnc(NC(=O)Nc2cc(Br)c(C)cc2OC[C@@H]2CNCCO2)cn1 here?
**A.** 1.52
